Screening results as filed in PubChem.
Pf apPOL block – Pf-apPOL DNA polymerase inhibition. Recombinant Pf-apPOL, molecular beacon fluorescence, 1.5 h. inhibition, % at 10 µM. actives 0.25% (n = 210,000)
mHTT CaM bind – disrupts binding of mutant huntingtin to calmodulin | P42858 | AlphaScreen His-mHTT/GST-CaM binding, luminescence | inhibition, % at 15 µM | actives 3.6% (n = 190,000) | AID 1671202;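 note: 0% = both proteins with DMSO and 100% = one protein alone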
An asterisk follows results filed as active; . = no result shown; ! = a repeat was not active. This is a sample that favours compounds with a hit; in the whole collection about 3.6% have one here. Cut-off read from the data, not from the text of the source: active = inhibition above about 50%; inactive = the rest.

SMILES	Pf apPOL block	mHTT CaM bind
O=C(c1ccc2c(c1)OCO2)N1CC2CC1CC2NS(=O)(=O)c1cccs1 (stereo not drawn)	-4	3
COc1ccc(C(=O)N2CCC(c3noc(-c4ccccc4C)n3)CC2)cc1	2	-2
CC1CCN(S(=O)(=O)c2ccc(C(=O)Nc3nc4c(s3)Cc3ccccc3-4)cc2)CC1	-10	10
O=C(c1ccc(OCC2CCCN(C(=O)C3CCCC3)C2)cc1)N1CCCCC1 (stereo not drawn)	96*	4
CCCCNC(=O)CCC1N=C2c3ccccc3N=C(SCc3ccc([N+](=O)[O-])cc3)N2C1=O (stereo not drawn)	-2	3
CC1=C(C(=O)Nc2ccccc2)C(c2ccc(F)cc2)n2c(s/c(=C\c3ccc(C)o3)c2=O)=N1 (stereo not drawn)	-4	66*
COc1ccc([N+](=O)[O-])c(OC)c1C(=O)NCCCn1ccnc1	4	.
CCn1c(=O)c2c(ncn2Cc2ccccc2C)n(-c2cccc(C)c2)c1=O	4	5
COc1ccc(S(=O)(=O)N2CCC(C(=O)Nc3cccc(C(C)=O)c3)CC2)cc1	99*	10
COc1ccc(CNCc2cc(OC)c(OC)c(OC)c2)cc1	2	.
O=C(NCCN1CCCCCC1)c1ccc2c(c1)NC(=O)C1CCCCN21 (stereo not drawn)	1	11
Cc1ccc(NC(=O)N2CCC(N3CCN(Cc4ccccc4)C3=O)CC2)cc1C	-6	-3
Cc1cccc(-c2cccc(C(=O)O)c2)c1	-9	-6
Cc1ccc(-c2cc(C3(O)CCC4COC3O4)on2)cc1 (stereo not drawn)	.	-6
CC(=O)C1=C(C)NC(SCC(=O)c2cccc([N+](=O)[O-])c2)=C(C#N)C1c1ccc(Cl)cc1 (stereo not drawn)	4	56*
CC1=C(C#N)C(=O)N(C)C(=O)/C1=C\c1ccc(-c2ccccc2C(=O)O)o1	0	16
Cc1cc(Cl)ccc1OCCCC(=O)NCc1cccnc1	-3	-9
Nc1nc(-c2ccccc2)cc(=S)s1	.	51*
CSc1nnc2c(n1)OC(c1cccc(Br)c1)N(C(C)=O)c1ccccc1-2 (stereo not drawn)	-4	19
COc1ccc(-c2csc(=NCCO)n2-c2ccccc2)cc1	2	6
CCc1ccc(N2CC34C=CC(O3)C(C(=O)OC)C4C2=O)cc1 (stereo not drawn)	-1	4
Cc1cccc(C(=O)NC(Nc2cccc([N+](=O)[O-])c2)C(Cl)(Cl)Cl)c1 (stereo not drawn)	2	11
CC(C)(C)c1ccc(O)c(N=C/C=C/c2ccc([N+](=O)[O-])cc2)c1	-5	31
C=CCn1c(=O)c2c(ncn2Cc2ccc(F)cc2F)n(-c2cccc(F)c2)c1=O	-2	-8
COc1ccc(-n2c(NN)nc3sc4c(c3c2=O)CCCC4)cc1	-5	61*
SMILES	Pf apPOL block	mHTT CaM bind
Cc1nc(-c2nnc(NC(=O)c3cc(Cl)cc(Cl)c3)o2)cs1	9	31
CCc1ccc(S(=O)(=O)NCCC2CCN(C(=O)c3ccccc3)CC2)cc1	-4	39
Cc1ccccc1-n1nc2c(c1NC(=O)c1ccccc1C(F)(F)F)CSC2	-11	31
CCNC(=O)C1CC(c2ccc(F)c(C)c2)CN(C(C)=O)C1 (stereo not drawn)	-4	-4
Cc1ccc2n1CCN(C(=O)Nc1cccc(C(F)(F)F)c1)C2C(C)C (stereo not drawn)	-3	74*
O=C1CSC(c2ccc(Cl)cc2)N1c1cc(Cl)ccc1O (stereo not drawn)	-2	18
Cc1c(C)n(CC(O)CNc2ccc(Cl)cc2)c2ccccc12 (stereo not drawn)	2	100*
COc1ccc(OC)c(CCC(=O)O)c1	-9	-7
COCCCNC(=O)C1CCN(Cc2cc3ccccc3n2Cc2ccc(F)cc2)CC1	3	53*
O=C1[C@H](Cc2ccccc2)NCCCC[C@@H](c2ccco2)N1Cc1ccccc1	-3	27
COc1ccc(NC(=O)C2CCc3sc(C(=O)N4CCCCC4)cc3C2)c(OC)c1 (stereo not drawn)	3	57*
N#CCc1nc(-c2ccccn2)n[nH]1	-25	.
O=[N+]([O-])c1cc(C=Nc2cc(-c3ccccc3)ccc2O)c(O)c([N+](=O)[O-])c1	-1	51*
CCN1CCN(CCNC(=O)c2cc3sc(C)c(CN4CCCCC4)c3[nH]2)CC1	-1	24
Cc1cc(OCC(=O)Nc2ccc(Cl)cc2F)nc(N2CCC(C)CC2)n1	0	-5
O=C(Nc1nc2c(Cl)cccc2s1)c1cc(=O)c2ccccc2o1	50*	-1
O=[N+]([O-])c1cccc(CSc2ccc3nnc(-c4ccccn4)n3n2)c1	9	98*
COc1ccc(C2CC(=O)Oc3c(C(CCN4CCN(c5ccccc5)CC4)c4ccc(N(C)C)cc4)c(OC)cc(OC)c32)cc1 (stereo not drawn)	-7	73*
CN1CCN(c2cc(N3CCN(C(=O)c4ccc(F)cc4)CC3)c([N+](=O)[O-])cc2F)CC1	-7	21
COCCn1c(C2CCN(C(=O)Nc3cccc(SC)c3)C2)nc2cccnc21 (stereo not drawn)	-7	6
